Inconclusive results are not listed. Calls of active or inactive are those of the source. Unless noted, calls come from the whole dose curve; as a rule, active = well fitted curve in the direction sought with a large enough effect in the repeat runs; inconclusive = weak or mixed curves; inactive = no such curve, though single readings can be large; an effect the other way counts as inactive or inconclusive.
Columns and labels:
[1] = qHTS assay to identify small molecule agonists of the vitamin D receptor (VDR) signaling pathway - cell viability counter screen (AID 743224); note: % is set by controls: 0 for no effect and ±100 for the full control effect; nearly all actives have a fitted effect of over 50% in size
Method in brief: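 Cells: VDR-bla, 2,000/well, settled 4 h. Treatment: compounds in DMSO, 16 h, 37C/5% CO2. Readout: CellTiter-Glo luminescence after 30 min RT.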

[2] = qHTS assay to identify small molecule agonists of the NFkB signaling pathway (AID 1159509; active = well fitted curve in the direction sought with a large enough effect in the signal ratio in the repeat runs, not every such curve was filed as active; the % refers to the signal ratio; note: % is set by controls: 0 for no effect and ±100 for the full control effect)
Method in brief: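 Readout: FRET fluorescence, 405 nm excitation, 460/530 nm emission; beta-lactamase expression disrupts FRET. Cells: ME-180 stably carrying NF-kB-driven bla reporter. Compound exposure 5 hr, 37 C, 5% CO2.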

[3] = qHTS assay to identify small molecule agonists of the endoplasmic reticulum stress response signaling pathway (AID 1159516; active = well fitted activation curve with a large enough effect in the signal ratio in the repeat runs, not every such curve was filed as active; the % refers to the signal ratio; note: % is set by controls: 0 for no effect and ±100 for the full control effect)
Method in brief: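 Cells are seeded at 1,500 per well and incubated overnight. Compounds in DMSO are added for 5 hr at 37 C, then beta-lactamase FRET substrate for 2 hr at room temperature, and fluorescence at 460 and 530 nm is measured.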

[4] = qHTS assay to identify small molecule agonists of the endoplasmic reticulum stress response signaling pathway - cell viability counter screen (AID 1159517; calls by dose curve;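 note: HeLa cells carrying an ER stress response element beta-lactamase reporter; % is set by controls: 0 for no effect and ±100 for the full control effect; nearly all actives have a fitted effect of over 50% in size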)
Method in brief: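 Cytotoxicity of test compounds toward ESRE-bla HeLa cells was assessed after 5 hr exposure. The luminescent CellTiter-Glo signal was measured 30 min after reagent addition.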

[5] = qHTS assay to identify small molecule antagonists of the retinoid-related orphan receptor gamma (ROR-gamma) signaling pathway - cell viability counter screen (AID 1159520); note: % is set by controls: 0 for no effect and ±100 for the full control effect; nearly all actives have a fitted effect of over 50% in size
Method in brief: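 Tet-on ROR gamma CHO cells (1,000/well) were plated 4 hr, given compounds in DMSO for 2 hr at 37 C, then induced with 1 uM final doxycycline for 16 hr. Viability was read as ATP by CellTiter-Glo luminescence after 30 min.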

[6] = molecular target: Nuclear receptor ROR-gamma (Homo sapiens) (UniProt P51449); experiment: qHTS assay to identify small molecule antagonists of the retinoid-related orphan receptor gamma (ROR-gamma) signaling pathway (AID 1159521;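 note: CHO cells with doxycycline inducible ROR-gamma driving an RORE luciferase reporter; top concentration of the series differs between compounds; % is set by controls: 0 for no effect and ±100 for the full control effect; nearly all actives have a fitted effect of over 50% in size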)
Method in brief: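 Tet-on RORγ CHO cells carrying a ROR response element–luciferase reporter were pretreated with compounds for 2 h, then induced with 1 uM (final) doxycycline hyclate for 16 h at 37 C. Antagonism was read as decreased ONE-Glo luminescence.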

[7] = qHTS assay to identify small molecule agonists of the AP-1 signaling pathway - cell viability counter screen (AID 1159525; calls by dose curve; note: nearly all actives have a fitted effect of over 55% in size)
Method in brief: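 Each titration point was normalised to DMSO and tetra n-octyl ammonium bromide controls. The read was Cell Titer Glo luminescence after 30 min at RT, following 5 h compound exposure of ME-180 AP-1-bla cells at 37 °C.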

[8] = qHTS assay to identify small molecule agonists of the AP-1 signaling pathway (AID 1159526; calls by dose curve; note: % is set by controls: 0 for no effect and ±100 for the full control effect)
[9] = molecular target: Retinoic acid receptor RXR-alpha (Homo sapiens) (UniProt P19793); experiment: qHTS assay to identify small molecule agonists of the RXR signaling pathway (AID 1159527; calls by dose curve; note: % is set by controls: 0 for no effect and ±100 for the full control effect; nearly all actives have a fitted effect of over 35% in size)
Method in brief: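 GeneBLAzer RXR-alpha-UAS-bla HEK 293T cells in medium with 2% charcoal-stripped FBS, pre-incubated 5 hr at 37 C, then exposed to compounds 16 hr. Beta-lactamase reporter read by FRET substrate, 2 hr room temperature, 460/530 nm emission.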

[10] = qHTS assay to identify small molecule agonists of the RXR signaling pathway - cell viability counter screen (AID 1159529)
Method in brief: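 RXR-alpha-UAS-bla HEK 293T cells in medium with 2% charcoal-stripped FBS were preincubated 5 hr, then exposed to compounds for 16 hr at 37 C. Viability was read as CellTiter-Glo luminescence after 30 min at room temperature.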

[11] = qHTS assay to identify small molecule antagonists of the retinoid acid receptor (RAR) signaling pathway - cell viability counter screen (AID 1159551); note: % is set by controls: 0 for no effect and ±100 for the full control effect; nearly all actives have a fitted effect of over 35% in size
Method in brief: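 Cells (C3RL4) are plated, incubated overnight, dosed with compound in DMSO, then given retinol at 1 uM final. After 6 h at 37 C, CellTiter-Glo is added and luminescence read following 30 min at room temperature.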

[12] = qHTS assay to identify small molecule antagonists of the retinoic acid receptor (RAR) signaling pathway (AID 1159552)
Method in brief: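 RARE-luc C3RL4 cells; cpds + 1 uM (final) retinol, 6 hr, 37 C/5% CO2; luciferase reagent, 30 min RT, luminescence readout. Inhibitors of retinol-driven signal scored.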

[13] = qHTS assay to identify small molecule agonists of the retinoic acid receptor (RAR) signaling pathway (AID 1159553); conditions: C3RL4 RARE luciferase reporter, agonist, 6 h; activation: at 73.3 µM (top of the series); note: potency is the fitted concentration of half-maximal effect; for activation: % is set by controls: 0 for no effect and ±100 for the full control effect
Method in brief: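 Seed C3RL4 reporter cells at 1,000 per well and incubate overnight at 37 C. Add compounds in DMSO, incubate 6 hr. Add luciferase reagent, wait 30 min at room temperature, read luminescence.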

[14] = molecular target: Luciferin 4-monooxygenase (Photinus pyralis) (UniProt P08659); experiment: qHTS assay to identify small molecule inhibitors of firefly luciferase (AID 1224835); note: nearly all actives have a fitted effect of over 25% in size; note: potency is the fitted concentration of half-maximal effect
Method in brief: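 Quantitative HTS format; KM concentrations of both substrates. Purified P. pyralis FLuc activity quantified from luminescence images.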

[15] = qHTS assay to identify small molecule agonists of the constitutive androstane receptor (CAR) signaling pathway - cell viability counter screen (AID 1224836); note: % is set by controls: 0 for no effect and ±100 for the full control effect; nearly all actives have a fitted effect of over 45% in size
Method in brief: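 HepG2 cells stably carrying hCAR and a CYP2B6-2.2kb reporter were plated 4 h, then given compounds at 15 concentrations plus PK11195 (final 0.75 uM). After 23 h at 37 C, viability was read by CellTiter-Fluor fluorescence.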

[16] = qHTS assay to identify small molecule antagonists of the vitamin D receptor (VDR) signaling pathway - cell viability counter screen (AID 743225)
Method in brief: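 VDR-bla HEK 293T cells, 4 h pre-incubation at 37C, then compound plus 1-alpha,25-dihydroxyvitamin D3 (3 nM final) for 16 h. After the beta-lactamase FRET read, CellTiter-Glo was added to the same wells; luminescence after 30 min at room temperature.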

[17] = qHTS assay to identify small molecule antagonists of the estrogen related receptor (ERR) signaling pathway from Tox21 library - cell viability counter screen (AID 1224834); note: % is set by controls: 0 for no effect and ±100 for the full control effect; nearly all actives have a fitted effect of over 30% in size
Method in brief: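 ERR cells, 2,000/well; 6 h settle at 37 C/5% CO2; pin-tool compound transfer in DMSO; 17.5 h at 37 C; CellTiter-Fluor, 30 min; fluorescence intensity.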

[18] = qHTS assay to identify small molecule antagonists of the constitutive androstane receptor (CAR) signaling pathway - cell viability counter screen (AID 1224837); note: % is set by controls: 0 for no effect and ±100 for the full control effect; nearly all actives have a fitted effect of over 45% in size
Method in brief: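 Viability was measured with CellTiter-Fluor in a HepG2 line carrying stably transfected hCAR and a CYP2B6-2.2kb construct. Cells were exposed for 23 hr at 37 C to 15 compound concentrations with 50 nM CITCO as agonist.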

[19] = molecular target: Nuclear receptor subfamily 1 group I member 3 (Homo sapiens) (UniProt Q14994); experiment: qHTS assay to identify small molecule antagonists of the constitutive androstane receptor (CAR) signaling pathway (AID 1224838);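 note: HepG2 cells stably expressing hCAR with CYP2B6 luciferase reporter stimulated by CITCO; % is set by controls: 0 for no effect and ±100 for the full control effect; nearly all actives have a fitted effect of over 40% in size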
Method in brief: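 Antagonist mode used CITCO at a final 50 nM to activate CAR in human hepatoma HepG2 cells carrying stable hCAR and a 2.2 kb CYP2B6 promoter-luciferase construct. Compounds were tested at 15 concentrations over 24 h, with luminescence as the end point.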

Sequence of Luciferin 4-monooxygenase (Photinus pyralis) (P08659 whole entry, looked up): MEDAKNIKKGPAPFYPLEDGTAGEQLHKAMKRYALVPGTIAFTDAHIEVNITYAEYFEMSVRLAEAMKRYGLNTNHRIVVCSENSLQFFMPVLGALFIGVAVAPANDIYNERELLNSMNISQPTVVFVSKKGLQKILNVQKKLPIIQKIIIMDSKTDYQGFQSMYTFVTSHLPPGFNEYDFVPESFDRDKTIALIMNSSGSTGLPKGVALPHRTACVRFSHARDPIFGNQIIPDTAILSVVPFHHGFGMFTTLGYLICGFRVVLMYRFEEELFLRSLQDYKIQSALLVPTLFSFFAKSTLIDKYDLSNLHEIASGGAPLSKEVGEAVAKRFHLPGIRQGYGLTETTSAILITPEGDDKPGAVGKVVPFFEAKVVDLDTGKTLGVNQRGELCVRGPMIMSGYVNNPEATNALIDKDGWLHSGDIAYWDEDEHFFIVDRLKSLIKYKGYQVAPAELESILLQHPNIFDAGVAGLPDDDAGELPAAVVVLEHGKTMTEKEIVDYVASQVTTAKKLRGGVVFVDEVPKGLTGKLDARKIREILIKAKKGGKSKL
Sequence of Retinoic acid receptor RXR-alpha (Homo sapiens) (P19793 whole entry, looked up): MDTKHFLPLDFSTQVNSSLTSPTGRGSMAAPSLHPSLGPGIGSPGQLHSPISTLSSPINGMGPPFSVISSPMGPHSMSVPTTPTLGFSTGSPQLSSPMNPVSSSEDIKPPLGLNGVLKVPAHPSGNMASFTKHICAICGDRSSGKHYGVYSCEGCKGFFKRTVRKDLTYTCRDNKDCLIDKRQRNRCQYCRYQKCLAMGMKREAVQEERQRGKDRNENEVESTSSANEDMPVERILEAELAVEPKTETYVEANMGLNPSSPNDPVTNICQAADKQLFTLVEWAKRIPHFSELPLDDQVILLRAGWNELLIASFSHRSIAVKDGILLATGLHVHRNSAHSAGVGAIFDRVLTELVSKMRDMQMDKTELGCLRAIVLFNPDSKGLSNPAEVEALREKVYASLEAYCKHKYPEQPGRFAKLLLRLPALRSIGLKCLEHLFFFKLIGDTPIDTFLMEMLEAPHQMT
Sequence of Nuclear receptor subfamily 1 group I member 3 (Homo sapiens) (Q14994 whole entry, looked up): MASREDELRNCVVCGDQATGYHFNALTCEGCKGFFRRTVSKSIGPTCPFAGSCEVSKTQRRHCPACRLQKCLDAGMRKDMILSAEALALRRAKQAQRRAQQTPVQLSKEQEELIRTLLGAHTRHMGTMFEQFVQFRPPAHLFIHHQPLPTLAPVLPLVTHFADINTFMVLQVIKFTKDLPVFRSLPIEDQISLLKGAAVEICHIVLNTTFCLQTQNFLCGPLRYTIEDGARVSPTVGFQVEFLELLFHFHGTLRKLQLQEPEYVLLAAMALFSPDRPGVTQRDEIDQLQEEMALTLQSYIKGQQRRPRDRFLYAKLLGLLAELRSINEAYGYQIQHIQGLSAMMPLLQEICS

Cc1cc(C)cc([N+](=O)[O-])c1
inactive: outcome [1] | outcome [2] | outcome [3] | outcome [4] | outcome [5] | outcome [6] | outcome [7] | outcome [8] | Potency [9] | outcome [10] | outcome [11] | Potency [12] | Potency [13] | Potency [14] | outcome [15]

C[CH2][Ge]([Cl])([CH2]C)[CH2]C
inactive: outcome [1] | outcome [16] | outcome [2] | outcome [3] | outcome [4] | outcome [5] | outcome [6] | outcome [7] | outcome [8] | Potency [9] | outcome [10] | outcome [11] | Potency [12] | Potency [13] | Potency [17] | Potency [14] | outcome [15]

CN(C)CCOCCN(C)CCO
inactive: outcome [1] | outcome [2] | outcome [3] | outcome [4] | outcome [5] | outcome [6] | outcome [7] | outcome [8] | Potency [9] | outcome [10] | outcome [11] | Potency [13] | Potency [14] | Potency [18]

O=C1CC[C@H](C(=O)N2CCCCC2)N1
inactive: outcome [1] | outcome [2] | outcome [3] | outcome [4] | outcome [5] | outcome [7] | outcome [8] | Potency [9] | outcome [10] | outcome [11] | Potency [12] | Potency [13] | Potency [17] | Potency [14] | outcome [15]

CN[C@@H]1[C@H](O)[C@H](NC)[C@H]2O[C@@]3(O)C(=O)C[C@@H](C)O[C@H]3O[C@@H]2[C@H]1O
inactive: outcome [1] | outcome [16] | outcome [2] | outcome [3] | outcome [4] | outcome [5] | outcome [6] | outcome [7] | outcome [8] | Potency [9] | outcome [10] | outcome [11] | Potency [12] | Potency [13] | Potency [17] | Potency [18]

O=C1NC2NC(=O)NC2N1 (stereo not given)
inactive: outcome [1] | outcome [2] | outcome [3] | outcome [4] | outcome [5] | outcome [6] | outcome [7] | outcome [8] | Potency [9] | outcome [10] | outcome [11] | Potency [12] | Potency [13] | Potency [17] | Potency [14] | outcome [15]

CC(C)COC(=O)/C=C/c1ccccc1
inactive: outcome [1] | outcome [16] | outcome [2] | outcome [3] | outcome [4] | outcome [5] | outcome [7] | outcome [8] | Potency [9] | outcome [10] | Potency [12] | Potency [17] | outcome [15] | Potency [18] | Potency [19]
active: Potency [13] 30.6 µM | Potency [14] 7.1 µM

O=C(Nc1cccc(C2=NCCN2)c1)Nc1cccc(C2=NCCN2)c1
inactive: outcome [1] | outcome [2] | outcome [3] | outcome [4] | activity, negative = cytotoxicity [5] 4.97% [at 19 µM] | activity change, negative = inhibition [6] -4.66% [at 19 µM] | viability change, negative = cytotoxic [7] 3.95% [at 15.8 µM] | activation [8] -8.47% [at 15.8 µM] | activation [9] 1.97% [at 15.8 µM] | activity change, negative = cytotoxicity [10] 12.6% [at 15.8 µM] | activity, negative = inhibition [12] 6.53% [at 19 µM] | Potency [13] | viability change, negative = cytotoxic [17] 1.33% [at 19 µM] | activity change, negative = cytotoxicity [18] 1.51% [at 19 µM]

O=C(O)Cc1cccc(-c2cc(CCCCCCc3ccc(O[C@H]4O[C@H](CO)[C@@H](O)[C@H](O)[C@@H]4O)c(-c4cccc(CC(=O)O)c4)c3)ccc2O[C@H]2O[C@H](CO)[C@@H](O)[C@H](O)[C@@H]2O)c1
inactive: activity change, negative = cytotoxicity [1] -3.17% [at 0.55 µM] | viability change, negative = cytotoxic [16] 5.12% [at 0.628 µM] | activation [2] 0.357% [at 0.628 µM] | activation [3] 1.35% [at 0.628 µM] | activity change, negative = cytotoxicity [4] 4.41% [at 0.628 µM] | activity, negative = cytotoxicity [5] 0.991% [at 0.349 µM] | activity change, negative = inhibition [6] -17.6% [at 0.35 µM] | viability change, negative = cytotoxic [7] 1.08% [at 0.29 µM] | activation [8] -4.69% [at 0.29 µM] | activation [9] 6.74% [at 0.29 µM] | activity change, negative = cytotoxicity [10] 12.1% [at 0.29 µM] | activity change, negative = cytotoxicity [11] -1.44% [at 0.349 µM] | activation [13] 0.783% [at 0.756 µM] | activity change, negative = inhibition [14] 2.97% [at 0.435 µM] | viability change, negative = cytotoxic [15] 5.82% [at 0.349 µM] | activity change, negative = cytotoxicity [18] 5.71% [at 0.349 µM]

Reference: PubChem BioAssay (Tox21)
